# Assay results as given in PubChem BioAssay (Tox21).
# Results filed as inconclusive are left out. The source made the active and inactive calls. Calls follow the shape of the full dose curve.
# Test: qHTS assay to identify small molecule agonists of the NFkB signaling pathway - cell viability counter screen (AID 1159515); also: nearly all actives have a fitted effect of over 55% in size
# Conditions: NFkB-bla ME-180 viability, CellTiter-Glo luminescence, 5 h; series mostly up to 61 µM
# Source text: National Center for Advancing Translational Sciences [NCATS]
# NIH Chemical Genomics Center [NCGC]
# U.S. Environmental Protection Agency [EPA]
# National Institutes of Environmental Health Sciences [NIEHS]
# National Toxicology Program [NTP]
# U.S. Food and Drug Administration [FDA]
# Transcription factors and their stimulated target gene expression play pivotal roles across many cellular processes including responses to environmental stimuli. Proper regulation of associated pathways is critical to maintain cell health and function. Constitutive activation of transcription factor pathways has been implicated in tumors as it may block cellular functions such as apoptosis and lead to invasion and metastasis. One important transcription factor that stimulates gene expression in response to cytokines, UV radiation, and other stimuli is nuclear factor-kappa B (NFkB). To measure activation of the NFkB pathway, the CellSensor NFkB-bla ME-180 cell line (Life Technologies, Carlsbad, CA) that stably expresses beta-lactamase reporter gene under the regulation of a NF-kB response element was used. This assay allows measurement of the NFkB pathway activity induced by compounds in a ME-180 cell line. This system quantitates NF-kB activity using a FRET-based assay system where beta-lactamase expression disrupts FRET, allowing for fluorescent measurement of activity. This cell line has been used to screen the Tox21 10K compound library and to identify compounds that induce the NFkB pathway activity. The cytotoxicity of the Tox21 compound library against the NFkB-bla ME-180 cell line was tested in parallel by measuring cell viability using the CellTiter-Glo assay in the same wells.
# Tox21 Assay Protocol Summary:
# NFkB-bla ME-180 cells were dispensed at 2,000 cells/6 uL of assay medium per well into black wall/clear-bottom 1536-well plates using a Multidrop Combi (ThermoFisher Scientific, Waltham, MA) dispenser. After the assay plates were incubated at 37 C and 5% CO2 for an overnight, 23 nL of compounds dissolved in DMSO, positive controls or DMSO only was transferred to the assay plate by a Pintool station (Kalypsys, San Diego, CA). The assay plates were incubated at 37 C and 5% CO2 for 5 hr. One uL of LiveBLAzer B/G FRET substrate (Life Technologies) was added using a Flying Reagent Dispenser (Aurora Discovery, San Diego, CA) and the plates were incubated at room temperature for 1.5 hr. Fluorescence intensity (405 nm excitation, 460 nm and 530 nm emissions) was measured using an Envision plate reader (PerkinElmer, Shelton, CT). For cytotoxicity, 3 ul/well of CellTiter-Glo reagent was added into the assay plates using an FRD. After 30 min incubation at room temperature, the luminescence intensity was measured using a ViewLux plate reader (PerkinElmer).
row,Compound,outcome
1,C=CCSSCCC,inactive
2,CCC(=O)c1c(O)cc(O)cc1O,inactive
3,CCOCCOCC,inactive
4,O=C(CCCCC(=O)Nc1c(I)cc(I)c(C(=O)O)c1I)Nc1c(I)cc(I)c(C(=O)O)c1I,inactive
5,CCC(=O)CC,inactive
6,O=C=NCC1CCCC(CN=C=O)C1 (stereo not given),inactive
7,ONc1ccccc1,inactive
8,CCCCCCCCCCCCCBr,inactive
9,NCC1(Cc2noc(=O)[nH]2)CCCCC1,inactive
10,C#CCN[C@@H]1CCc2ccccc21,inactive
11,COc1ccc2c(c1)c1c3n2CCN(C)C3=NCC1,inactive
12,CC1(C)Cc2cccc(N)c2O1,inactive
13,CC/C=C\CCOC(=O)c1ccccc1O,inactive
14,O=C(Cl)c1ccccc1[N+](=O)[O-],inactive
15,OC[C@@H](O)C(O)[C@@H](O)CO (stereo not given in full),inactive
16,CC(C)(C)NC[C@H](O)COc1cccc2c1CCCC2=O,inactive
17,CC(C)CCOC(=O)c1ccccc1,inactive
18,CCCCCCC1(C)CCC(=O)O1 (stereo not given),inactive
19,O=C(CCCl)NCCc1ccccc1,inactive
20,Cc1ccccc1C(N)=O,inactive

row,Compound,outcome
1,CC(O)COC(C)(C)C (stereo not given),inactive
2,C=CC(=O)CCCCC,inactive
3,Cc1cc(C)c(C(=O)O)c(C)c1,inactive
4,COC(=O)/C=C\C(=O)O,inactive
5,CC(=O)OC1CCCCC1C(C)(C)C (stereo not given),inactive
6,c1ccc2c(CC3=NCCN3)cccc2c1,inactive
7,Nc1nc(-c2ccccc2)c(Br)c(=O)[nH]1,inactive
8,CCCCCCCCCCCCCCCCCCOCCO,inactive
9,[O]=[Mo](=[O])=[O],inactive
10,C=C(C)c1cccc(C(C)(C)N=C=O)c1,inactive
11,CC(C)c1ccc(C=O)cc1,inactive
12,CC(=O)C1C(=O)C=C(C)OC1=O (stereo not given),inactive
13,Cc1ccc2c(c1)C(=O)c1ccccc1C2=O,inactive
14,O=C(O)CSCC(=O)NC1CCSC1=O (stereo not given),inactive
15,CCC(C(=O)OCCN1CCOC(c2ccccc2)C1C)c1ccccc1 (stereo not given),inactive
16,c1ccc(-c2nn[nH]n2)cc1,inactive
17,O=[N+]([O-])c1c(Cl)cc(Cl)cc1Cl,inactive
18,CCCCCc1cccc(=O)o1,inactive
19,Cc1c(C(=O)c2c[nH]n(C)c2=O)ccc(S(C)(=O)=O)c1C1=NOCC1,inactive
20,COc1nc(N)nc2nc[nH]c12,inactive
